Calls of active or inactive are those of the source.
How the values were obtained:
[1] = tested on: PRMT1 (protein arginine N-methyltransferase 1); assay: small molecules binding arginine methyltransferase PRMT1 – biochemical, small-molecule microarray, 635 nm fluorescence, primary screen (AID 1088); settings: higher = more signal;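 note: binding of Prmt1 protein to compounds spotted on small-molecule microarray slides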
[2] = growth effects on S. cerevisiae YJM789 – YJM789 clinical isolate, OD600, 24 h, basal, primary screen (AID 1089); settings: higher = more signal, called active from +8 up or from −8 down;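 note: growth of clinical yeast isolate S. cerevisiae YJM 789 seeded 1000 cells per well; test concentration not given here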
[3] = S. pombe growth modifiers, basal conditions – strain 972, OD600, 24 h, no modulator, primary screen (AID 1090);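 note: basal condition with compound alone and no growth modifier present; test concentration not given here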; settings: S. pombe 972 growth, higher = more signal, called active from +8 up or from −8 down
[4] = budding yeast growth modifiers under rapamycin – strain BY4716, OD600, 96 h, primary screen (AID 1091); note: test concentration not given here; settings: S. cerevisiae BY4716 + rapamycin, higher = more signal, called active from +8 up or from −8 down
[5] = biological target: Torsin-1A-interacting protein 2 (Homo sapiens) (UniProt Q8NFQ8); assay: small molecules binding lysate-expressed LULL1 – cell lysate, human LULL1 lysate, 635/667 nm fluorescence, primary screen (AID 1092); settings: small-molecule microarray, hLULL1 lysate binding, 635 nm fluorescence; higher = more signal;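 note: probe is lysate of COS7 cells overexpressing human LULL1; score merges per-feature 667 nm fluorescence with signal-to-noise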
[6] = optical density change of DRC41 E. coli – strain DRC41, OD650, 24 h, E. coli filamentation project, primary screen (AID 1093);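 note: MC1000 strain lacking acrAB efflux and sulA so SOS filamentation is blocked; test concentration not given here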; settings: E. coli DRC41 growth, higher = more signal, called active from +8 up or from −8 down
[7] = probe aLefty2 binding to arrayed compounds – biochemical, biotinylated probe, 635/667 nm fluorescence, primary screen (AID 1094); settings: small-molecule microarray, higher = more signal;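 note: score merges spot fluorescence near 667 nm with spot signal-to-noise ratio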
[8] = tested on: Noggin (protein binding on small-molecule microarray); assay: small molecules binding Noggin protein – biochemical, 635/667 nm fluorescence, primary screen (AID 1095); settings: 635 nm fluorescence, higher = more signal;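 note: score merges 667 nm feature fluorescence with signal to noise over triplicate slides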
[9] = biological target: Neurogenic locus notch homolog protein 3 (Homo sapiens) (UniProt Q9UM47); assay: small molecules binding NOTCH3 protein – biochemical, 635/667 nm fluorescence, primary screen (AID 1096); settings: small-molecule microarray, 635 nm fluorescence, higher = more signal
[10] = probe aEGFR binding to arrayed compounds – biochemical, biotinylated probe, 635/667 nm fluorescence, primary screen (AID 1097); settings: small-molecule microarray, higher = more signal;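 note: probe is a biotinylated anti-EGFR antibody binding compounds printed on slides; score combines fluorescence near 667 nm and signal to noise of each spot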
[11] = tested on: Plasmodium falciparum Sir2 (PF13_0152, Sir2A); assay: Plasmodium falciparum Sir2A binding compounds – biochemical, small-molecule microarray, 635 nm fluorescence, primary screen (AID 1098); settings: fluorescence 635 nm, higher = more signal;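 note: score merges spot fluorescence intensity with its signal-to-noise ratio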
[12] = probe aDKK1 binding to arrayed compounds – biochemical, biotinylated probe, 635/667 nm fluorescence, primary screen (AID 1099); settings: small-molecule microarray, higher = more signal;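 note: score merges 667nm spot fluorescence with signal to noise across triplicate slides; reference of the scale not given here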
[13] = probe aCHRDL2 binding to arrayed compounds – biochemical, biotinylated probe, 635/667 nm fluorescence, primary screen (AID 1100); settings: small-molecule microarray, higher = more signal
[14] = change in splice reporter luminescence, either direction, cell-based, HEK293, spliceosome inhibition project, primary screen (AID 1101); settings: HEK293 splicing luciferase reporter, 24 h, higher = more signal, called active from +8 up or from −8 down;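 note: HEK293 cells carrying a splicing-competent luciferase reporter gene; test concentration not given here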
[15] = biological target: Fibroblast growth factor 10 (Homo sapiens) (UniProt O15520); assay: compounds binding fibroblast growth factor 10 – biochemical, small-molecule microarray, 635 nm fluorescence, primary screen (AID 1102); settings: FGF10 binding, fluorescence 635 nm, higher = more signal
[16] = tested on: glycogen synthase kinase-3 (GSK3A per assay name; protocol says GSK3B); assay: compounds binding glycogen synthase kinase-3 – biochemical, small-molecule microarray, 635 nm fluorescence, GSK3A, primary screen (AID 1103); settings: fluorescence 635 nm, higher = more signal; note: the record names both GSK3A and GSK3B
[17] = biological target: Epidermal growth factor receptor (Homo sapiens) (UniProt P00533); assay: compounds binding epidermal growth factor receptor – biochemical, small-molecule microarray, 635 nm fluorescence, primary screen (AID 1104); settings: EGFR binding, higher = more signal;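 note: score merges 667 nm emission intensity with spot signal to noise over triplicate slides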
[18] = biological target: Follistatin-related protein 3 (Homo sapiens) (UniProt O95633); assay: compounds binding follistatin-related protein 3 – biochemical, small-molecule microarray, 635 nm fluorescence, primary screen (AID 1105); settings: FSTL3 binding, higher = more signal;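 note: score merges emission near 667 nm and signal to noise per printed spot across three slides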
[19] = biological target: Dickkopf-related protein 1 (Homo sapiens) (UniProt O94907); assay: small molecules binding DKK1 protein – biochemical, small-molecule microarray, 635 nm fluorescence scan, primary screen (AID 1106); settings: higher = more signal;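 note: score merges emission near 667 nm with signal to noise over three replicate slides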
[20] = tested on: Inhibin beta A chain (activin A); assay: small molecules binding activin A – biochemical, small-molecule microarray, 635 nm fluorescence scan, primary screen (AID 1107); settings: INHBA, higher = more signal;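 note: mouse activin A protein probed at 4.33 µg/mL on printed slides; score merges bound-protein fluorescence near 667 nm with spot signal-to-noise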

Sequence of Follistatin-related protein 3 (Homo sapiens) (O95633 whole entry, looked up): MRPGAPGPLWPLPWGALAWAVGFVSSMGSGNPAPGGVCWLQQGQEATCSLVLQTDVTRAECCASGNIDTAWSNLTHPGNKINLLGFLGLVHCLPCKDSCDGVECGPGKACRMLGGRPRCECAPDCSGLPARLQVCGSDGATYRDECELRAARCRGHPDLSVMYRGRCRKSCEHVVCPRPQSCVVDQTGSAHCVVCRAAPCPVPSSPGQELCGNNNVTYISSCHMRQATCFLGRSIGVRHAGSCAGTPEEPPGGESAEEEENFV
Sequence of Dickkopf-related protein 1 (Homo sapiens) (O94907 whole entry, looked up): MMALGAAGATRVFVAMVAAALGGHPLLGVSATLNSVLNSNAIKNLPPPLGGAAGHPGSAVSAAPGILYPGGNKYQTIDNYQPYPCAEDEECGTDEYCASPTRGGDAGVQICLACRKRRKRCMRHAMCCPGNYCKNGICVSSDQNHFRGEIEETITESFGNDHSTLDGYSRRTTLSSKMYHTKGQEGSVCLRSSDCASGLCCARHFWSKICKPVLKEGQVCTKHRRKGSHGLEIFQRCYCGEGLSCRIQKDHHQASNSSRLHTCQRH
Sequence of Epidermal growth factor receptor (Homo sapiens) (P00533 whole entry, looked up): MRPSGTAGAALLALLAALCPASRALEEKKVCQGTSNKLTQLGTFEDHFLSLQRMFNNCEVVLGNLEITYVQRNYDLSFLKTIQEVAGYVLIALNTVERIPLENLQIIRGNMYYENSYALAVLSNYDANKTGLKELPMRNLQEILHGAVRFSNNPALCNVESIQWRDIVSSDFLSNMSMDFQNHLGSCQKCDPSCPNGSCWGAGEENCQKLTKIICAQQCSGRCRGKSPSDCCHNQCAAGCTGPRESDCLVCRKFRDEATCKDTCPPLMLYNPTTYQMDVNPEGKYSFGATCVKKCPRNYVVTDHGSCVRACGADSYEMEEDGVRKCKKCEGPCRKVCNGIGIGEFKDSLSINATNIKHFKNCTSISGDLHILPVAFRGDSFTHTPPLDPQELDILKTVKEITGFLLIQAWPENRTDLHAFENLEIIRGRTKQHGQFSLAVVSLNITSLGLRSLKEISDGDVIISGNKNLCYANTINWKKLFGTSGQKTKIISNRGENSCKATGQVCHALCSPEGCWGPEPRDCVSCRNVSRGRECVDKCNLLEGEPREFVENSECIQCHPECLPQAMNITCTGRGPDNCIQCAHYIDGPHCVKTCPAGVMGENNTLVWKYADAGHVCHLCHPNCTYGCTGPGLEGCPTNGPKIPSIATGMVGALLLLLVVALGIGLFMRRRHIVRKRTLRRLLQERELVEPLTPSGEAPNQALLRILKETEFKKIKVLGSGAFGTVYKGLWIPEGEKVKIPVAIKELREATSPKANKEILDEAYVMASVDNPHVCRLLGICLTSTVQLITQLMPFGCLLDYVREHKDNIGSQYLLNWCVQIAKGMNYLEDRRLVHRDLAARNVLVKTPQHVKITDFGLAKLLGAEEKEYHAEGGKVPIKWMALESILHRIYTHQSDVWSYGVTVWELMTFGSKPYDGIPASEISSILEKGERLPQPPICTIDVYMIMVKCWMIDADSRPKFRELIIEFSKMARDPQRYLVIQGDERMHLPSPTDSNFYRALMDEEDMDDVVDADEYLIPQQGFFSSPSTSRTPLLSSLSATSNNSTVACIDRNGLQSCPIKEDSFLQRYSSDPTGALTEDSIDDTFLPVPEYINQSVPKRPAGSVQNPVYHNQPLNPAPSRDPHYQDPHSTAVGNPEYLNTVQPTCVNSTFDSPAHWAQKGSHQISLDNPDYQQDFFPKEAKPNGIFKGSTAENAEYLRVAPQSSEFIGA
Sequence of Neurogenic locus notch homolog protein 3 (Homo sapiens) (Q9UM47 whole entry, looked up): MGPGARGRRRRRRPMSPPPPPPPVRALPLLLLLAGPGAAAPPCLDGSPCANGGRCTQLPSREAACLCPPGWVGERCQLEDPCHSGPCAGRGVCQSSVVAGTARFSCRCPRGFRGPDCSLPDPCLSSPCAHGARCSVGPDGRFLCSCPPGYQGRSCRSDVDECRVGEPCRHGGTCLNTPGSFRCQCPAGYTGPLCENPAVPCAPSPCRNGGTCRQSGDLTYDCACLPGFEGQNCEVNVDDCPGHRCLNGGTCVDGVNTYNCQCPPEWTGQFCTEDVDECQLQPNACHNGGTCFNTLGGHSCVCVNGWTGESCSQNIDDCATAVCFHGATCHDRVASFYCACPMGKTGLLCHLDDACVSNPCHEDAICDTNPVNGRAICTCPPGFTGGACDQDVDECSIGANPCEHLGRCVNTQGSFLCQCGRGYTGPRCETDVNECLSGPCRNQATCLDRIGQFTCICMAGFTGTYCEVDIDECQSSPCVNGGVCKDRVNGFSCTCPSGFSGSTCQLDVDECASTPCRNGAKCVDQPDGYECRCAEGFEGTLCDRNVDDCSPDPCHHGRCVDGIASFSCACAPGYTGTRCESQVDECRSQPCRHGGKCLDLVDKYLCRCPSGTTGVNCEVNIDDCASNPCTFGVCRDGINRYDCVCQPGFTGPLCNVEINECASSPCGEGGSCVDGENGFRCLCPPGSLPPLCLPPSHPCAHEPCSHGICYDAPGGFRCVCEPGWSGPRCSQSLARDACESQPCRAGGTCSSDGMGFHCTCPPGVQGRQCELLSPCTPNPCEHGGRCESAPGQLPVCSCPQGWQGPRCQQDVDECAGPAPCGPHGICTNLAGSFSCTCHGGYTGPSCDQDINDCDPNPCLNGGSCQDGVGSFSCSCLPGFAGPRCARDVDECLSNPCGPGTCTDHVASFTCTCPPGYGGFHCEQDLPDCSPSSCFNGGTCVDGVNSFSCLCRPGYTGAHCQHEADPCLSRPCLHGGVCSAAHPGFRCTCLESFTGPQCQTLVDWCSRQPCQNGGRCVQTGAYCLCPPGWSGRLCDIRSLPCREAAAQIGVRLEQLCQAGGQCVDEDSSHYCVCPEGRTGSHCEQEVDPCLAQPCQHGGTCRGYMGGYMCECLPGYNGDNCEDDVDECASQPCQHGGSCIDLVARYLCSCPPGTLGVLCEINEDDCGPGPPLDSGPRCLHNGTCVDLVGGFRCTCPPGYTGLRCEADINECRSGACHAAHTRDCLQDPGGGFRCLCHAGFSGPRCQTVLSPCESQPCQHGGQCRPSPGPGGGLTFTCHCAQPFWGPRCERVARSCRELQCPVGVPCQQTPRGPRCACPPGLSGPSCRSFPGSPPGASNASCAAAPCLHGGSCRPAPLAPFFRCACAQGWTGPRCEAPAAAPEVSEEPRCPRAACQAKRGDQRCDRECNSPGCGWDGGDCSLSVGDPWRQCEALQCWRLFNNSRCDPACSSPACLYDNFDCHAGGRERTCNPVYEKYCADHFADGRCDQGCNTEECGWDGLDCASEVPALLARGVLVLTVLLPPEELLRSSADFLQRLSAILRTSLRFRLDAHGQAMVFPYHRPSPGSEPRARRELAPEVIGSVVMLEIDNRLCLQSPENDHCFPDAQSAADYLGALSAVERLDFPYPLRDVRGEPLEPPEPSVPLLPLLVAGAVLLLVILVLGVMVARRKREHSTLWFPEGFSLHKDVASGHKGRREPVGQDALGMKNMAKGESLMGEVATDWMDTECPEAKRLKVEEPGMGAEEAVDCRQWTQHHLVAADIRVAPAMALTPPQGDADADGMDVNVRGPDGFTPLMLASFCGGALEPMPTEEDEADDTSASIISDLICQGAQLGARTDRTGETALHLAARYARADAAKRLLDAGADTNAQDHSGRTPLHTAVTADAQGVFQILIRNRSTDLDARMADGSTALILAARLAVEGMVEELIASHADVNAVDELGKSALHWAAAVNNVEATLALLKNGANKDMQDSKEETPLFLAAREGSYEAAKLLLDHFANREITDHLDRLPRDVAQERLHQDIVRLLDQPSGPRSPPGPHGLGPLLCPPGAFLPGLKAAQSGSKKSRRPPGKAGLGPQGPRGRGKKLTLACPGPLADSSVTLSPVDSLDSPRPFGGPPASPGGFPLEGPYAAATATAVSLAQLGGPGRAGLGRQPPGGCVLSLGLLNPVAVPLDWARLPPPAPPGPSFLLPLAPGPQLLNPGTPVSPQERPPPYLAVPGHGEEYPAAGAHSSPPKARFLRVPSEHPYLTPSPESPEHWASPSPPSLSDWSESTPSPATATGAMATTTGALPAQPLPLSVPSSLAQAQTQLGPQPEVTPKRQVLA
Sequence of Fibroblast growth factor 10 (Homo sapiens) (O15520 whole entry, looked up): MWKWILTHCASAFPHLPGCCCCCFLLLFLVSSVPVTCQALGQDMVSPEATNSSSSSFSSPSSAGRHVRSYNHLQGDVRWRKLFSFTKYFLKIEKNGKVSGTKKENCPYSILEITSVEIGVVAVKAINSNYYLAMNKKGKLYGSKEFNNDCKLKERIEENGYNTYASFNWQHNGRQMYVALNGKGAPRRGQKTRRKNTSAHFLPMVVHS
Sequence of Torsin-1A-interacting protein 2 (Homo sapiens) (Q8NFQ8 whole entry, looked up): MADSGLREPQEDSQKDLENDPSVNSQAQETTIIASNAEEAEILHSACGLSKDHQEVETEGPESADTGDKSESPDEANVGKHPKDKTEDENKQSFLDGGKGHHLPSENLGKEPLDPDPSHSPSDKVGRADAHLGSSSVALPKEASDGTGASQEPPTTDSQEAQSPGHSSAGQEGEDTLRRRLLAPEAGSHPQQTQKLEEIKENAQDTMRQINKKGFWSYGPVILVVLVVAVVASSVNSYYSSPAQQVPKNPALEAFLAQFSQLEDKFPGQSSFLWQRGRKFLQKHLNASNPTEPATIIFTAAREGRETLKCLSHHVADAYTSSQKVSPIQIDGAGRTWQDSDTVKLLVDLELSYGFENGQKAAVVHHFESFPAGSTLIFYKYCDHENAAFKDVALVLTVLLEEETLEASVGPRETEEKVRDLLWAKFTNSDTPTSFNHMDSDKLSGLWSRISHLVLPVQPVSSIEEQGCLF

| SMILES | composite z-score [1] | z-score [2] | z-score [3] | z-score [4] | composite z-score [5] | z-score [6] | composite z-score [7] | composite z-score [8] | composite z-score [9] | composite z-score [10] | composite z-score [11] | composite z-score [12] | composite z-score [13] | z-score [14] | composite z-score [15] | composite z-score [16] | composite z-score [17] | composite z-score [18] | composite z-score [19] | composite z-score [20] |
| --- | --- | --- | --- | --- | --- | --- | --- | --- | --- | --- | --- | --- | --- | --- | --- | --- | --- | --- | --- | --- |
| COC(=O)C1=CC(CCCO)=CC(c2ccc(CN3CCCC3)cc2)N(C)C=C1C(=O)OC (stereo not given) | 0.853 | -0.512 (inactive) | 0.0939 (inactive) | -0.19 (inactive) | 3.4 | 0.0791 (inactive) | 0.0723 | -0.2 | 0.276 | 0.0816 | 1.65 | 0.629 | 0.549 | 0.657 (inactive) | 0.883 | -0.302 | -0.138 | 0.345 | -0.36 | 0.861 |
| C=C(C(=O)CC[C@H](OC(=O)c1ccccc1-c1ccccc1C(=O)O)c1ccc(OCCO)cc1)C(C)C | 1.51 | -1.2 (inactive) | -0.788 (inactive) | -1.28 (inactive) | 3.04 | 0.438 (inactive) | -0.135 | 0.779 | 0.241 | 0.0675 | 1.26 | 0.157 | 0.0371 | -0.47 (inactive) | 1.04 | 0.114 | -0.242 | 0.0428 | 0.339 | 0.548 |
| CC(C)N1CC=CC23O[C@@H]4/C=C\CCCOC(=O)C4[C@H]2C(=O)N(C(C)CO)[C@@H]3C1=O (stereo not given in full) | 0.336 | -1 (inactive) | -1.09 (inactive) | -1.08 (inactive) | 1.95 | 1.8 (inactive) | -0.174 | -1.25 | -0.155 | -0.297 | 0.748 | -0.4 | 0.44 | -1.09 (inactive) | -0.663 | -1.02 | -0.962 | -0.849 | -1.35 | 0.493 |
| CCOC(=O)C[C@H]1[C@H](OC(=O)c2ccc(-c3ccccc3)cc2)[C@@H](NC(=O)c2ccc(-c3ccccc3)cc2)c2cc(OCCCO)ccc2N1C(=O)c1ccccc1 | 1.26 | 0.495 (inactive) | 0.785 (inactive) | 1.3 (inactive) | 1.69 | -0.783 (inactive) | -0.275 | 0.253 | 1.07 | -0.183 | 0.518 | 0.685 | 0.365 | 0.594 (inactive) | 0.79 | 0.477 | 0.101 | 0.719 | 0.69 | -0.12 |
| COC(=O)[C@@]1(Cc2ccccc2)[C@H]2c3cc(C(=O)N(C)C)n(Cc4ccc(Cl)c(C(F)(F)F)c4)c3C[C@H]2CN1C(=O)c1ccccc1 | 0.813 | 1.01 (inactive) | 1.45 (inactive) | 3.56 (inactive) | 2.74 | -1.12 (inactive) | 0.146 | 1.59 | 1.01 | 0.0926 | 0.685 | 0.841 | 1.02 | -1.45 (inactive) | 1.37 | 1.31 | 0.603 | 1.45 | 0.283 | 1.29 |
| O=C1NC(=O)C2C1C=CC(C(O)C(O)CO)N2Nc1ccccn1 (stereo not given) | 0.635 | -0.517 (inactive) | 0.294 (inactive) | -0.73 (inactive) | 0.541 | -1.02 (inactive) | -0.343 | 0.349 | 0.32 | 0.0713 | 0.0854 | -0.191 | -0.104 | -0.396 (inactive) | 0.183 | 0.335 | 0.386 | 0.178 | 0.173 | 0.0473 |
| C=CCNC(=O)[C@H]1[C@@H]2C(=O)O[C@@H](c3ccccc3)[C@@H](c3ccccc3)N2[C@@H](c2ccc(OCCO)cc2)[C@]12C(=O)N(C(=O)OCCOC)c1ccc(C#CCC(C(=O)OC)C(=O)OC)cc12 | 1.54 | 2.06 (inactive) | 1.07 (inactive) | 6.82 (inactive) | 3.45 | -0.0319 (inactive) | 0.771 | 1.42 | 1.08 | 0.315 | 1.4 | 0.713 | 0.997 | 0.345 (inactive) | 1.44 | 1.16 | 0.524 | 1.08 | 0.5 | 0.768 |
| CN(C)CCCCCCNC(=O)[C@@H]1C[C@@H]2C(=O)N[C@@H](CCCC[N+](C)(C)C)C(=O)N2[C@@H]1c1cccc(OCCO)c1 | -0.357 | -3.6 (inactive) | -1 (inactive) | -1.17 (inactive) | 2.79 | 0.797 (inactive) | 0.141 | -0.349 | 0.363 | -0.108 | 0.512 | 0.116 | 0.474 | -1.52 (inactive) | -1.11 | 0.218 | -0.962 | -0.714 | -0.377 | -0.246 |
| O=C1C[C@@](C(=O)NCC(F)(F)F)(c2ccc([N+](=O)[O-])cc2)[C@@H](c2ccc(CO)cc2I)N1CC12CC3CC(CC(C3)C1)C2 | 1.55 | -1.36 (inactive) | -0.301 (inactive) | 21.1 (active) | 2.73 | 0.548 (inactive) | -0.189 | 0.515 | 0.978 | -0.206 | 1.5 | -0.113 | 0.0558 | -1.85 (inactive) | 0.343 | 0.785 | 0.237 | 0.406 | -0.0464 | 0.227 |

— PubChem BioAssay
